Inconclusive results are not listed. Values without a mark were called inactive. Calls of active or inactive are those of the source. The call rests on the fitted dose curve; in most records, active means well fitted inhibition curve with a large enough effect; inconclusive means small, poorly fitted or top-dose-only effect; inactive means flat fitted curve, though single readings scatter.
On the % scale 0 is the no-effect control and ±100 the full control effect.

Phospholipid hydroperoxide glutathione peroxidase GPX4 (Homo sapiens), sequence (P36969 whole entry, looked up): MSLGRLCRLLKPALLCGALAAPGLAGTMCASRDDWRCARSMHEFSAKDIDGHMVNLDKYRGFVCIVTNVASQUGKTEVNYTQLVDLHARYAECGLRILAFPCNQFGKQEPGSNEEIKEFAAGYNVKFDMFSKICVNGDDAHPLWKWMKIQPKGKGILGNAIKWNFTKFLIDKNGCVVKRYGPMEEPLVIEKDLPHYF

This experiment concerns the target Phospholipid hydroperoxide glutathione peroxidase GPX4 (Homo sapiens) (UniProt P36969). Nature of the experiment: Primary qHTS Assay for Inhibitors of Recombinant Selenoprotein Glutathione Peroxidase 4 (GPX4) (AID 1845192). Further: nearly all actives have a fitted effect of over 65% in size. Particulars: recombinant GPX4, GR-coupled NADPH fluorescence, 15 min; series mostly up to 50 µM; activity change, negative = inhibition: at the top concentration. The essentials:
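GR-coupled assay: recombinant GPX4 preincubated 30 min with compound at room temperature; final 200 nM GPX4, 1 mM GSH, 0.5 mM cumene hydroperoxide, 0.5 mM NADPH, 100 nM GR, 0.01% BSA, pH 7.5 Tris. NADPH fluorescence (340/450 nm) read at 0 and 15 min.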
On the technique in general: Quantitative high-throughput screening tests each substance at several concentrations.
Regarding `CCOC(=O)N1c2ccc(C(F)(F)F)cc2[C@@H](N(Cc2cc(C(F)(F)F)cc(C(F)(F)F)c2)C(=O)OC)C[C@H]1CC`, the result was inactive.

Consider `C#CCN(C)CC1=Cc2ccccc2Oc2ccccc21`, for which the “activity change, negative = inhibition” value is -2.15%.

With `CCOc1ccccc1N=Nc1c(C)[nH]n(-c2nc(-c3ccccc3)cs2)c1=O`, the outcome was inactive.

With `CC[C@]1(O)C[C@H]2CN(CCC3=c4ccccc4=N[C]3[C@@](C(=O)OC)(c3cc4c(cc3OC)N(C)[C@H]3[C@@](O)(C(N)=O)[C@H](O)[C@]5(CC)C=CCN6CC[C@]43[C@@H]65)C2)C1`, the “activity change, negative = inhibition” value is -10.5%.

For the compound `CN1CCN2c3ncccc3Cc3ccccc3C2C1` (stereo not drawn), the Potency entry is “inactive”.

Regarding `Cc1ccc(C(=O)N(CCCN)[C@@H](c2nc3cc(Cl)ccc3c(=O)n2Cc2ccccc2)C(C)C)cc1`, the “activity change, negative = inhibition” value was -7.37%.

In the case of `COc1c(C)cnc(Cn2cnc3c(Cl)nc(N)nc32)c1C`, the result was inactive.

Consider `CC[C@@H]([C@H](C)O)n1ncn(-c2ccc(N3CCN(c4ccc(OCC5CO[C@@](Cn6cncn6)(c6ccc(F)cc6F)C5)cc4)CC3)cc2)c1=O` (stereo partly drawn), for which the “activity change, negative = inhibition” value is -7.35%.

Regarding `CC1=C(CC(=O)O)c2cc(F)ccc2C1=Cc1ccc(S(C)=O)cc1` (stereo not drawn), the “activity change, negative = inhibition” value was -6.72%.

Take `COc1cc([C@@H]2c3cc4c(cc3[C@@H](O[C@@H]3O[C@@H]5CO[C@@H](C)O[C@@H]5[C@H](O)[C@@H]3O)[C@H]3COC(=O)[C@H]23)OCO4)cc(OC)c1O`: the “activity change, negative = inhibition” value is -7.94%.

On to `Cc1ccc(S(=O)(=O)Nc2nc3ccccc3nc2Nc2ccc3nsnc3c2)cc1`, for which the “activity change, negative = inhibition” value was -3.79% [at 27.8 µM].

`COc1cc2nccc(Oc3ccc(NC(=O)Nc4ccc(F)cc4F)c(F)c3)c2cc1OC`: the “activity change, negative = inhibition” value was 3.89%.

As to `CCCCC(C)(C)[C@H](O)C=C[C@H]1[C@H](O)CC(=O)[C@H]1CC=CCCCC(=O)O`, the “activity change, negative = inhibition” value was -9.27%.

The values above are taken from PubChem BioAssay (NCATS).
